SARS 3CLpro inh – SARS-CoV 3CLpro protease inhibitors, primary screen, biochemical, quenched FRET; Replicase polyprotein 1ab (Severe acute respiratory syndrome coronavirus), P0C6X7; recombinant SARS-CoV 3CLpro, quenched FRET peptide cleavage; inhibition, % at 6 µM; actives 0.14% (n = 290,000); AID 1706, 2009; in the data active = inhibition above about 12%
BoNT A protease – BoNT/A light chain protease inhibitors, primary screen, biochemical, flow cytometry, MLPCN library; actives 0.17% (n = 360,000); Botulinum neurotoxin type A light chain protease (Clostridium botulinum A str. ATCC 3502); AID 588499, 2011; multiplex microsphere protease substrate cleavage; inhibition, % at 10 µM; note: plate controls were buffer without enzyme for full effect and enzyme alone for no effect
Bead autofluor – flagged as autofluorescent in microsphere protease counterscreen; fluorescence intensity (concentration not given with the values); compound autofluorescence counterscreen, microsphere flow cytometry; hits give high values; actives 3.1% (n = 360,000); in the data active = fluorescence intensity above about 16000; inconclusive = no clear call, values can overlap the other calls
Anthrax LF prot – Bacillus anthracis LF protease inhibitors, primary screen, biochemical, multiplex microsphere, MLPCN library. multiplex microsphere protease cleavage assay. AID 588501, 2011. inhibition, % at 10 µM. Lethal factor (Bacillus anthracis), P15917. actives 0.12% (n = 360,000); note: plate controls were buffer without enzyme for full effect and enzyme alone for no effect
BoNT F protease – BoNT/F light chain protease inhibitors, primary screen, biochemical, flow cytometry, MLPCN library; inhibition, % at 10 µM; Botulinum neurotoxin type F light chain protease (Clostridium botulinum); actives 0.22% (n = 360,000); Multiplex microsphere protease cleavage assay; in the data active = inhibition above about 35%, passing the limit was not always enough; inconclusive = no clear call, values can overlap the other calls; note: plate controls were buffer without enzyme for full effect and enzyme alone for no effect
BJeLR lethal – MLPCN primary cell-based screen for lethality selective to Ras in HRASV12 cells. actives 0.17% (n = 300,000). BJeLR (HRASV12) viability, CellTiter-Glo ATP luminescence, 48 h. inhibition, % (no concentration beside the values); in the data active = inhibition above about 50%; inconclusive = no clear call, values can overlap the other calls
An asterisk follows results filed as active; i = inactive; ? = inconclusive; / = no result given. In the library only some 3.6% were active in any assay of this set; here they are far more common. Cut-off read from the data, not from the text of the source, unless noted: active = inhibition above about 30%; inconclusive = no clear call, values can overlap the other calls; inactive = below that.

SMILES	SARS 3CLpro inh	BoNT A protease	Bead autofluor	Anthrax LF prot	BoNT F protease	BJeLR lethal
O=C(/C=C/c1ccc([N+](=O)[O-])cc1)NCCSc1ccccc1	2	?	23722*	-1	-3	-5
COc1ccccc1Nc1ncccc1C(=O)NCc1ccccc1	1	-1	20309*	-3	-3	-1
CC(C)(C)NC(=O)C(c1ccncc1)N(Cc1ccc(F)cc1)C(=O)c1ccc(-c2ccccc2)[nH]1 (stereo unspecified)	12	1	3060	-7	2	-7
CN(C)c1ccc(C=Nc2ccc(N(C)C)cc2)cc1	0	1	1945	-8	-31	7
Cc1cccc(-n2nnnc2SCn2nnc3ccccc3c2=O)c1	-7	4	20246*	-14	5	-6
CCOC(=O)N1CCN(Cc2nc3c(c(=O)n(C)c(=O)n3C)n2CCCc2ccccc2)CC1	-4	2	20078*	-3	3	3
COc1cccc(C(=O)NCc2ccc(N3CCN(C(=O)OC(C)(C)C)CC3)cc2)c1	3	1	20260*	-1	2	4
O=C(CCCn1c(SCC(=O)c2ccc(Cl)cc2)nc2ccccc2c1=O)NCc1ccco1	0	/	/	/	/	1
COC(=O)c1ccc2c(=O)n(NC(=O)C(c3ccccc3)c3ccccc3)c(=S)[nH]c2c1	2	?	16293*	2	-2	0
Cc1ccc(OCC(=O)N(Cc2ccc(N(C)C)cc2)C2CCS(=O)(=O)C2)cc1 (stereo unspecified)	-7	0	4320	-3	10	0
CCOC(=O)C1=C(c2ccccc2)NC(SCC(N)=O)=C(C#N)C1c1cccnc1 (stereo unspecified)	0	3	19434*	-2	4	-3
COc1ccccc1NC(=S)NCc1ccc2c(c1)cc(C)n2C	4	33*	2036	-75	-120	-8
CC(=O)c1c(C(C)=O)c(C)n(-c2ccc(C)c(NC(=O)c3ccccc3Cl)c2)c1C	-2	0	16183*	-4	0	3
O=C(c1cn(-c2ccccc2)nc1-c1cccs1)N(CCO)Cc1ccccc1	1	0	3374	0	7	6
COc1ccccc1NC(=O)c1nnn(CC(=O)Nc2cccc(SC)c2)c1N	-1	1	22055*	0	-3	6
Cc1cccc2cc(C(c3nnnn3C(C)(C)C)N(Cc3ccco3)CC3CCCO3)c(=O)[nH]c12 (stereo unspecified)	-2	3	21568*	-2	4	1
O=C(CSc1nnc(-c2ccco2)n1CC1CCCO1)N1CCCCC1 (stereo unspecified)	1	2	21580*	1	2	-15
O=C(CSc1ncccn1)NCc1ccccc1	-5	-2	10053	8	-2	-4
Brc1ccc(-c2nnc3n2-c2ccccc2CC3)cc1	2	1	10322	-1	1	-5
CCNS(=O)(=O)c1ccc(CCC(=O)N2CCN(Cc3ccccc3)CC2)cc1	1	0	4081	13	?	2
Cc1ccc(C(=O)COC(=O)COc2ccccc2C)cc1	-4	-2	6252	0	6	-8
COc1cccc(CN(CC2CCCO2)S(=O)(=O)c2ccc(S(=O)(=O)N(C)C)cc2)c1 (stereo unspecified)	-4	2	22709*	-2	1	5
CCN(CC)S(=O)(=O)c1cc(C(=O)Nc2cccnc2)ccc1Cl	2	0	11204	-2	-1	6
COC(=O)c1nc(-n2nc(C)cc2C)ccc1Cl	4	-1	8336	-4	-6	-1
Cc1cccc(C(=O)Nc2cccnc2Cl)c1	5	66*	2572	-25	-160	6
SMILES	SARS 3CLpro inh	BoNT A protease	Bead autofluor	Anthrax LF prot	BoNT F protease	BJeLR lethal
Cc1ccc(NC(=O)c2ccc(F)cc2F)cc1NS(C)(=O)=O	-1	-1	4798	-4	-11	-3
CCCC(=O)C1=C(O)C(C(=O)OC)C(C)(C)CC1=Nc1ccc(N)cc1 (stereo unspecified)	-6	4	21083*	0	9	6
Cc1cc(=O)n2nc(N3CCCC3C(=O)Nc3cccc(Cl)c3C)sc2n1 (stereo unspecified)	-3	-3	20778*	-5	19	8
CCOC(=O)c1ccc(-c2ccc(N3C(c4cccc(OC)c4)=Cc4ccc(F)cc4C3CC(C)=O)cc2)cc1F (stereo unspecified)	/	13	5073	18	6	/
COc1ccc(-n2c(Cc3cccn3C)nnc2SCC(=O)NCc2ccc(F)cc2)cc1	0	-1	5533	0	-5	-3
COc1cccc(NC(=O)CSc2nc3c(c(-c4ccco4)c2C#N)CCCC3)c1	0	?	23093*	-6	1	-4
CN(C)c1cccc2c(C=C(C#N)C#N)ccc(N(C)C)c12	-2	0	11044	-2	-12	-3
CCOc1cc(NC(=S)NCC2CCCO2)c(OCC)cc1NC(=O)c1ccccc1 (stereo unspecified)	5	-1	24364*	-3	-3	-4
FC(F)(F)c1nnc2sc(-c3ccncc3)nn12	0	?	19007*	-5	2	-2
CCCCN1C(=O)NC(=O)C2(Cc3cc(C)ccc3N(C)C2)C1=O (stereo unspecified)	-1	0	2947	-2	-2	-7
O=C(NN=Cc1cccc([N+](=O)[O-])c1)c1cccc2ccccc12	/	0	3807	-4	-2	/
COc1cc(C(=O)OCCCOC(=O)c2cc(OC)c(OC)c(OC)c2)cc(OC)c1OC	-3	-1	5918	-1	5	3
CCN1/C(=N\N)c2cccc3cccc1c23	0	39*	3325	-10	-55	6
O=C(Nc1sccc1C(=O)NCc1ccco1)c1cccnc1	-5	?	16659*	3	-1	-8
CCOC(=O)CNc1c(-c2ccc(O)cc2)nc2ccccn12	0	1	23116*	-2	1	0
O=C(Cn1cncn1)NCc1ccccc1Br	0	?	20396*	-3	-2	-3
CCCCCCCn1c(=N)n(CC(=O)c2ccco2)c2ccccc21	-3	8	?	72*	i	2
O=C(CN1C(=O)c2ccccc2C1=O)OC(C(=O)c1ccc(Cl)cc1)c1ccccc1 (stereo unspecified)	1	-4	21488*	-1	-6	7
Cc1cc(C)nc(Nc2nc(C(N)Cc3ccc(Cl)cc3)cs2)n1 (stereo unspecified)	/	0	3432	-5	-19	/
COC(=O)C(=Cc1ccc(-c2ccsc2C(=O)OC)o1)C(=O)OC	-3	-1	5741	-4	-7	1
Cn1c(C(=O)N[C@@H](C(=O)O)c2ccccc2)cc2cc(F)ccc21	-4	2	4181	3	?	-9
CCOC(=O)c1cc(OC(=O)c2cccc([N+](=O)[O-])c2)n(-c2ccccc2)n1	-1	?	17208*	0	-3	4
COC(=O)c1ccccc1NC(=O)C1CC(c2ccc(F)cc2)=NO1 (stereo unspecified)	3	0	16511*	-2	0	-1
CCc1cn(S(=O)(=O)c2ccccc2OC)nc1N	-1	0	7756	-2	0	4

Compound activity (PubChem BioAssay)
